According to the supplement of paper PMC8728848:
This excerpt belongs to a sample that is enriched for the strongest signals.

Assays:
Test in all cases: glycan array binding signal (z-score within array); higher = stronger binding
Settings in all cases: glycan notation: IUPAC condensed, linker removed; mutation: Y54A
[1] = target: Fuc(a1-2)Gal(b1-4)GlcNAc(b1-2)Man
Method in brief: (§1)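 Arrays were curated from the Consortium for Functional Glycomics database, 3228 in total, and kept only where the protein sequence was available. Binding is expressed as a within-array Z-score. This score was averaged across arrays of the same protein sequence at different concentrations or buffers and across linkers, and negative values can be read as non-binding.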

[2] = target: Fuc(a1-2)Gal(b1-4)GlcNAc(b1-3)Gal(b1-4)GlcNAc(b1-2)Man(a1-3)[Fuc(a1-2)Gal(b1-4)GlcNAc(b1-3)Gal(b1-4)GlcNAc(b1-2)Man(a1-6)]Man(b1-4)GlcNAc(b1-4)GlcNAc
Method in brief: as §1

[3] = target: Fuc(a1-2)Gal6S(b1-3)GlcNAc
Method in brief: as §1

[4] = target: Fuc(a1-2)[Gal(a1-3)]Gal(b1-3)GlcNAc(b1-6)GalNAc
Method in brief: as §1

[5] = target: Fuc(a1-2)[GalNAc(a1-3)]Gal(b1-3)GalNAc(b1-3)Gal(a1-4)Gal(b1-4)Glc
Method in brief: as §1

[6] = target: Fuc(b1-3)GlcNAc
Method in brief: as §1

[7] = target: Gal(a1-3)Gal(b1-4)GlcNAc(b1-2)Man(a1-3)[Gal(a1-3)Gal(b1-4)GlcNAc(b1-2)Man(a1-6)]Man(b1-4)GlcNAc(b1-4)GlcNAc
Method in brief: as §1

[8] = target: Gal(a1-3)Gal(b1-4)GlcNAc(b1-6)GalNAc
Method in brief: as §1

[9] = target: Gal(b1-3)Gal
Method in brief: as §1

[10] = target: Gal(b1-3)GlcNAc(b1-3)Gal(b1-3)GlcNAc
Method in brief: as §1

[11] = target: Gal(b1-3)GlcNAc(b1-3)Gal(b1-4)Glc
Method in brief: as §1

[12] = target: Gal(b1-3)[Fuc(a1-4)]GlcNAc(b1-2)Man
Method in brief: as §1

[13] = target: Gal(b1-3)[Fuc(a1-4)]GlcNAc(b1-2)Man(a1-3)[Gal(b1-3)[Fuc(a1-4)]GlcNAc(b1-2)Man(a1-6)]Man(b1-4)GlcNAc(b1-4)[Fuc(a1-6)]GlcNAc
Method in brief: as §1

[14] = target: Gal(b1-4)GlcNAc(b1-2)[Gal(b1-4)GlcNAc(b1-4)]Man(a1-3)[Gal(b1-4)GlcNAc(b1-2)[Gal(b1-4)GlcNAc(b1-6)]Man(a1-6)]Man(b1-4)GlcNAc(b1-4)GlcNAc
Method in brief: as §1

[15] = target: Gal(b1-4)GlcNAc(b1-3)Gal(b1-4)GlcNAc(b1-3)Gal(b1-4)GlcNAc(b1-3)Gal(b1-4)GlcNAc(b1-2)Man(a1-3)[Gal(b1-4)GlcNAc(b1-3)Gal(b1-4)GlcNAc(b1-3)Gal(b1-4)GlcNAc(b1-3)Gal(b1-4)GlcNAc(b1-2)Man(a1-6)]Man(b1-4)GlcNAc(b1-4)GlcNAc
Method in brief: as §1

[16] = target: Gal(b1-4)GlcNAc(b1-3)Gal(b1-4)GlcNAc(b1-3)Gal(b1-4)GlcNAc(b1-3)Gal(b1-4)GlcNAc(b1-3)Gal(b1-4)GlcNAc(b1-2)Man(a1-3)[Gal(b1-4)GlcNAc(b1-3)Gal(b1-4)GlcNAc(b1-3)Gal(b1-4)GlcNAc(b1-3)Gal(b1-4)GlcNAc(b1-3)Gal(b1-4)GlcNAc(b1-2)Man(a1-6)]Man(b1-4)GlcNAc(b1-4)[Fuc(a1-6)]GlcNAc
Method in brief: as §1

[17] = target: Gal(b1-4)GlcNAc(b1-3)Gal(b1-4)GlcNAc(b1-3)Gal(b1-4)GlcNAc(b1-3)Gal(b1-4)GlcNAc(b1-3)Gal(b1-4)GlcNAc(b1-2)[Gal(b1-4)GlcNAc(b1-3)Gal(b1-4)GlcNAc(b1-3)Gal(b1-4)GlcNAc(b1-3)Gal(b1-4)GlcNAc(b1-3)Gal(b1-4)GlcNAc(b1-6)]Man(a1-6)[Gal(b1-4)GlcNAc(b1-3)Gal(b1-4)GlcNAc(b1-3)Gal(b1-4)GlcNAc(b1-3)Gal(b1-4)GlcNAc(b1-3)Gal(b1-4)GlcNAc(b1-2)Man(a1-3)]Man(b1-4)GlcNAc(b1-4)[Fuc(a1-6)]GlcNAc
Method in brief: as §1

[18] = target: Gal(b1-4)GlcNAc(b1-3)Gal(b1-4)GlcNAc(b1-3)[Gal(b1-4)GlcNAc(b1-3)Gal(b1-4)GlcNAc(b1-6)]GalNAc
Method in brief: as §1

[19] = target: Gal(b1-6)Gal
Method in brief: as §1

[20] = target: Gal3S(b1-4)[Fuc(a1-3)]GlcNAc6S
Method in brief: as §1

[21] = target: Gal3S6S(b1-4)GlcNAc6S
Method in brief: as §1

[22] = target: Gal4S6S(b1-4)GlcNAc
Method in brief: as §1

[23] = target: Gal6S(b1-4)GlcNAc
Method in brief: as §1

[24] = target: GalNAc(b1-3)Gal(a1-4)Gal(b1-4)GlcNAc(b1-3)Gal(b1-4)Glc
Method in brief: as §1

[25] = target: GalNAc(b1-3)GalNAc
Method in brief: as §1

[26] = target: GalNAc3S(b1-4)[Fuc(a1-3)]GlcNAc
Method in brief: as §1

[27] = target: GlcA3S(b1-3)Gal(b1-4)GlcNAc(b1-3)Gal(b1-4)Glc
Method in brief: as §1

[28] = target: GlcNAc(b1-2)Gal(b1-3)GalNAc
Method in brief: as §1

[29] = target: Man(a1-3)[Man(a1-6)]Man(a1-6)[Man(a1-2)Man(a1-3)]Man(b1-4)GlcNAc(b1-4)GlcNAc
Method in brief: as §1

[30] = target: Neu5Ac(a2-3)Gal(b1-3)GalNAc6S
Method in brief: as §1

[31] = target: Neu5Ac(a2-3)Gal(b1-3)GlcNAc(b1-2)Man(a1-3)[Neu5Ac(a2-3)Gal(b1-3)GlcNAc(b1-2)Man(a1-6)]Man(b1-4)GlcNAc(b1-4)GlcNAc
Method in brief: as §1

[32] = target: Neu5Ac(a2-3)Gal(b1-3)GlcNAc(b1-2)[Neu5Ac(a2-3)Gal(b1-3)GlcNAc(b1-4)]Man(a1-6)[Neu5Ac(a2-3)Gal(b1-3)GlcNAc(b1-2)Man(a1-3)]Man(b1-4)GlcNAc(b1-4)GlcNAc
Method in brief: as §1

[33] = target: Neu5Ac(a2-3)Gal(b1-3)GlcNAc6S
Method in brief: as §1

[34] = target: Neu5Ac(a2-3)Gal(b1-3)[Neu5Ac(a2-6)]GalNAc
Method in brief: as §1

[35] = target: Neu5Ac(a2-3)Gal(b1-4)GlcNAc(b1-2)Man(a1-3)[Neu5Ac(a2-3)Gal(b1-4)GlcNAc(b1-2)Man(a1-6)]Man(b1-4)GlcNAc(b1-4)GlcNAc
Method in brief: as §1

[36] = target: Neu5Ac(a2-3)Gal(b1-4)GlcNAc(b1-3)GalNAc
Method in brief: as §1

[37] = target: Neu5Ac(a2-3)Gal(b1-4)[Fuc(a1-3)]GlcNAc(b1-3)GalNAc
Method in brief: as §1

[38] = target: Neu5Ac(a2-3)Gal6S(b1-4)GlcNAc
Method in brief: as §1

[39] = target: Neu5Ac(a2-6)Gal(b1-4)Glc
Method in brief: as §1

[40] = target: Neu5Ac(a2-6)Gal(b1-4)GlcNAc(b1-2)Man(a1-3)[GlcNAc(b1-4)][Neu5Ac(a2-6)Gal(b1-4)GlcNAc(b1-2)Man(a1-6)]Man(b1-4)GlcNAc(b1-4)GlcNAc
Method in brief: as §1

[41] = target: Neu5Ac(a2-6)Gal(b1-4)GlcNAc(b1-2)[Neu5Ac(a2-6)Gal(b1-4)GlcNAc(b1-4)]Man(a1-3)[GlcNAc(b1-4)][Neu5Ac(a2-6)Gal(b1-4)GlcNAc(b1-2)[Neu5Ac(a2-6)Gal(b1-4)GlcNAc(b1-6)]Man(a1-6)]Man(b1-4)GlcNAc(b1-4)GlcNAc
Method in brief: as §1

[42] = target: Neu5Ac(a2-6)Gal(b1-4)GlcNAc(b1-3)Gal(b1-4)GlcNAc(b1-3)Gal(b1-4)GlcNAc
Method in brief: as §1

[43] = target: Neu5Ac(a2-6)Gal(b1-4)GlcNAc(b1-3)Gal(b1-4)[Fuc(a1-3)]GlcNAc(b1-3)Gal(b1-4)[Fuc(a1-3)]GlcNAc
Method in brief: as §1

[44] = target: Neu5Ac(a2-6)Gal(b1-4)GlcNAc(b1-6)[Gal(b1-3)]GalNAc
Method in brief: as §1

[45] = target: Neu5Ac(a2-6)Gal(b1-4)GlcNAc6S
Method in brief: as §1

[46] = target: Neu5Ac(a2-8)Neu5Ac(a2-8)Neu5Ac(a2-3)Gal(b1-4)Glc
Method in brief: as §1

[47] = target: Neu5Ac(a2-8)Neu5Gc(a2-3)Gal(b1-4)GlcNAc
Method in brief: as §1

[48] = target: Neu5Ac(b2-6)GalNAc
Method in brief: as §1

[49] = target: Neu5Gc(a2-3)Gal(b1-4)GlcNAc(b1-3)Gal(b1-4)GlcNAc(b1-2)Man(a1-3)[Neu5Gc(a2-3)Gal(b1-4)GlcNAc(b1-3)Gal(b1-4)GlcNAc(b1-2)Man(a1-6)]Man(b1-4)GlcNAc(b1-4)GlcNAc
Method in brief: as §1

[50] = target: Neu5Gc(b2-6)Gal(b1-4)GlcNAc
Method in brief: as §1

B1: CBP21 (Serratia marcescens), O83009 (protein)
chain: MNKTSRTLLSLGLLSAAMFGVSQQANAHGYVESPASRAYQCKLQLNTQCGSVQAEPQSVEGLKGFPQAGPADGHIASADKSTFFELDQQTPTRWNKLNLKTGPNSFTWKLTARHSTTSWRYFITKPNWDASQPLTRASFDLTPFCQFNDGGAIPAAQVTHQCNIPADRSGSHVILAVWDIADTANAFYQAIDVNLSK
glycan array binding signal (z-score) [1]: -0.872 | glycan array binding signal (z-score) [2]: 2.34 | glycan array binding signal (z-score) [3]: 4.33 | glycan array binding signal (z-score) [4]: -0.403 | glycan array binding signal (z-score) [5]: -0.164 | glycan array binding signal (z-score) [6]: -0.276 | glycan array binding signal (z-score) [7]: -0.395 | glycan array binding signal (z-score) [8]: 1.24 | glycan array binding signal (z-score) [9]: -0.635 | glycan array binding signal (z-score) [10]: 0.339 | glycan array binding signal (z-score) [11]: 1.22 | glycan array binding signal (z-score) [12]: 0.608 | glycan array binding signal (z-score) [13]: 0.588 | glycan array binding signal (z-score) [14]: 0.113 | glycan array binding signal (z-score) [15]: 0.181 | glycan array binding signal (z-score) [16]: 5.09 | glycan array binding signal (z-score) [17]: 1.3 | glycan array binding signal (z-score) [18]: -0.31 | glycan array binding signal (z-score) [19]: -0.809 | glycan array binding signal (z-score) [20]: -0.109 | glycan array binding signal (z-score) [21]: 4.88 | glycan array binding signal (z-score) [22]: 0.517 | glycan array binding signal (z-score) [23]: 4.2 | glycan array binding signal (z-score) [24]: -0.857 | glycan array binding signal (z-score) [25]: -0.995 | glycan array binding signal (z-score) [26]: 0.039 | glycan array binding signal (z-score) [27]: -0.278 | glycan array binding signal (z-score) [28]: -0.7 | glycan array binding signal (z-score) [29]: 0.228 | glycan array binding signal (z-score) [30]: 5.86 | glycan array binding signal (z-score) [31]: -0.307 | glycan array binding signal (z-score) [32]: 5.4 | glycan array binding signal (z-score) [33]: -0.121 | glycan array binding signal (z-score) [34]: 3.97 | glycan array binding signal (z-score) [35]: -0.458 | glycan array binding signal (z-score) [36]: 3.83 | glycan array binding signal (z-score) [37]: 0.503 | glycan array binding signal (z-score) [38]: 4.07 | glycan array binding signal (z-score) [39]: -0.381 | glycan array binding signal (z-score) [40]: -0.098 | glycan array binding signal (z-score) [41]: 0.142 | glycan array binding signal (z-score) [42]: -0.314 | glycan array binding signal (z-score) [43]: 4.6 | glycan array binding signal (z-score) [44]: 0.13 | glycan array binding signal (z-score) [45]: 3.37 | glycan array binding signal (z-score) [46]: 0.027 | glycan array binding signal (z-score) [47]: -0.455 | glycan array binding signal (z-score) [48]: -0.919 | glycan array binding signal (z-score) [49]: 2.24 | glycan array binding signal (z-score) [50]: -0.206
